Assay outcomes from PubChem BioAssay.
Sampled rows, rich in hits. Any-hit rate of the full collection: about 5.4%.
IMPase cell inh – cell-permeable inhibitors of inositol monophosphatase (IMPase); inhibition (IP1 accumulation), % at 46.1 µM; 120,000 tested, under 10 active; P97697; CHO-M1 cells, IP1 accumulation, HTRF TR-FRET ratio; AID 901; active = well fitted curve in the direction sought with a large enough effect in the signal ratio, not every such curve was filed as active; inconclusive = small, poorly fitted or top-dose-only effect, or a change in a side signal; inactive = no such curve, though single readings can be large or run the other way; the % refers to the signal ratio;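 also: cells stimulated with carbachol in lithium chloride buffer; plate controls were DMSO basal wells for no effect and reference inhibitor wells for full effect; higher means more IMPase inhibition seen as more IP1 and lower FRET ratio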
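Carbachol-driven Gq signalling in CHO-M1 cells (2000/well) generates IP1. Compounds that block IMPase raise IP1 and so reduce the FRET signal from Eu-anti-IP1 and d2-IP1 after a 10 min room-temperature lysis.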
HPGD block – inhibitors of human 15-hydroxyprostaglandin dehydrogenase (HPGD); AID 894; P15428; purified HPGD, NADH fluorescence kinetic, PGE2 substrate; Potency, µM, without a hit: at the top dose activity change, negative = inhibition, actives largely listed as inhibitors; hit rate 4.3% among 150,000; active = well fitted inhibition curve with a large enough effect, not every such curve was filed as active; inconclusive = small, poorly fitted or top-dose-only effect, or another doubt; inactive = no such curve, though single readings can be large or run the other way; also: potency is read from the fitted curve at half-maximal effect
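20 nM HPGD preincubated 15 min at room temperature with compound in 50 mM Tris-HCl pH 8, 0.01% Tween 20. Started with 1 mM NAD+ and 30 uM prostaglandin E2; NADH fluorescence (360/450 nm) read 5 times over 30-s intervals, last minus first.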
15-hLO-2 inh – 15-hLO-2 (ALOX15B) enzyme inhibition. O15296. hit rate 0.56% among 110,000. purified 15hLO-2, xylenol orange hydroperoxide absorbance. Potency, µM (series often up to 57.1 µM), for inactives: at the highest dose activity change, negative = inhibition, most hits filed as inhibitors; also: potency is read from the fitted curve at half-maximal effect; nearly all actives have a fitted effect of over 60% in size
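Purified human 15hLO-2 (50 nM final) preincubated with compounds 15 min at room temperature in 25 mM Hepes pH 7.5, 0.01% Triton X-100, then 45 uM arachidonic acid added for 90 min; hydroperoxide detected via ferrous/xylenol orange, 573/405 nm absorbance ratio.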
PNC assembly inh – inhibitors of perinucleolar compartment assembly; activity change (PNC), negative = inhibition, % at 10 µM; PC3M PTB-GFP, PNC prevalence imaging, 16 h; hits give low values; hit rate 3.1% among 140,000;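 active = readout at or below -70, meaning at least 70% loss of cells showing the perinucleolar compartment, a nuclear body marking cancer cells; inconclusive = readout between -30 and a set limit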;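 also: plate controls were DMSO wells for no effect and camptothecin positive control wells for full effect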
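Read-out is percentage of cells bearing a perinucleolar compartment, from automated 20x imaging of fixed, Hoechst-stained PC3M PTB-GFP cells. Cells were seeded 4 h, then exposed 16 h to compound (23 nl of library stock) in duplicate plates.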
IMPase Li cell – cell-permeable IMPase inhibitors with lithium potentiation. Potency, µM (top dose mostly 59.4 µM), inactives show top-dose activity, negative = IMPase inhibition, usual class: inhibitors. hit rate 0.35% among 210,000. CHO-M1 cells, IP1 TR-FRET (IP-One), carbachol + lithium;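 also: IP1 builds up when IMPase is blocked and the TR-FRET signal falls; potency is read from the fitted curve at half-maximal effect; plate controls were basal vehicle for no effect and high inhibitor control for full effect; nearly all actives have a fitted effect of over 50% in size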
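Readout is a homogeneous TR-FRET IP1 immunoassay (Ex 320, Em 665 and 620), where raised cytosolic IP1 lowers signal. Cells were CHO-M1 treated 30 min at 37C with test compounds plus a little lithium; AC50 values came from Hill-equation fitting.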
12-hLO inh – blocks human 12-lipoxygenase activity; P18054; purified 12-hLO, xylenol orange hydroperoxide absorbance; Potency, µM (series often up to 57.1 µM), for inactives: top-dose activity change, negative = inhibition, actives largely listed as inhibitors; hit rate 0.12% among 150,000; AID 1452; also: potency is read from the fitted curve at half-maximal effect; nearly all actives have a fitted effect of over 55% in size
Target sequence (P18054 whole entry, looked up): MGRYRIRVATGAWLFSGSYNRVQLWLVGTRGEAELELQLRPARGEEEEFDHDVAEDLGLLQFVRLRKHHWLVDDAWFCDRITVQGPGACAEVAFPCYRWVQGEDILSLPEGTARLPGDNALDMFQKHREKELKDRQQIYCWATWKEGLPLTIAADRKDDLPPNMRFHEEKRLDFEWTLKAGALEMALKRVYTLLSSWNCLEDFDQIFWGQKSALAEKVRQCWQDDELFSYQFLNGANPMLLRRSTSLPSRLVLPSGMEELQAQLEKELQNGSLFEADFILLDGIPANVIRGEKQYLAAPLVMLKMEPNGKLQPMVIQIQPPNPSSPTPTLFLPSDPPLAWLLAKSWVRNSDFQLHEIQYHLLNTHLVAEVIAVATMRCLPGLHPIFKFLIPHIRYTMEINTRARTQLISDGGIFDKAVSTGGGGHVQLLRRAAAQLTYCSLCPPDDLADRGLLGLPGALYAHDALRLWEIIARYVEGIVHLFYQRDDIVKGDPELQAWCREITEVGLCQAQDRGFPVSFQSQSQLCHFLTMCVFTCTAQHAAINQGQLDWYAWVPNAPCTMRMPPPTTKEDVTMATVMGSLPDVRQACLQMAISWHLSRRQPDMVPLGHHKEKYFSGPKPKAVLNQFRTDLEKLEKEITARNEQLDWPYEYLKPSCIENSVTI
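Xylenol orange chromogenic assay: hydroperoxide from 12hLO oxidises Fe(II), giving red-shifted Fe(III)-XO absorbance. Conditions: 150 nM enzyme, 40 uM arachidonic acid, 25 mM Hepes pH 7.0, 0.01% Triton X-100, 30 min, room temperature.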
Starred values were filed as active, the others as inactive; ! = not confirmed by another sample; [ ] = remark or other dose. Unless noted, calls follow the shape of the dose curve; as a rule, active = well fitted curve in the direction sought with a large enough effect; inconclusive = small, poorly fitted or top-dose-only effect, or another doubt; inactive = no such curve, though single readings can be large; an effect the other way counts as inactive or inconclusive. Unless noted, % is scaled to controls: 0 for no effect and ±100 for the full control effect.

Screening CC(=O)C1C2c3ccccc3OC1(C)N=c1s/c(=C/c3cn(C)nc3C)c(=O)n12 (stereo unspecified) returned IMPase cell inh 10, HPGD block 28µM*, 15-hLO-2 inh -9%, PNC assembly inh inconclusive, IMPase Li cell 7%[38.3 µM] and 12-hLO inh -9%.
For COc1ccc(CCNCc2ccc(C)s2)cc1OC the results were IMPase Li cell 9%.
`COc1ccc(/C=C2/Sc3ccc(C(=O)N4CCc5ccccc5C4)cc3NC2=O)cc1` gave HPGD block 16µM*, PNC assembly inh 20, IMPase Li cell 2% and 12-hLO inh -3%.
Screening [Cd+2].[Cl-].[Cl-] returned HPGD block 8.9µM*, IMPase Li cell -5% and 12-hLO inh 28µM*.
Screening c1csc(-c2nnc(Cc3cccc4ccccc34)o2)c1 returned IMPase cell inh -3, HPGD block 18µM*, PNC assembly inh -23, IMPase Li cell 4% and 12-hLO inh -4%.
`O=C(O)CNC(=O)[C@@H](CS)Cc1ccccc1` gave IMPase cell inh -2[20.6 µM], HPGD block 7.9µM*, 15-hLO-2 inh 2%[25.6 µM], IMPase Li cell -1% and 12-hLO inh -3%[25.6 µM].
Screening CCCCCCn1c(O)c(C=NCCN2CCOCC2)c(=O)[nH]c1=O returned HPGD block -6%, PNC assembly inh -114*, IMPase Li cell -1% and 12-hLO inh 1%.
COc1ccc(CCn2c(O)c(C=NCc3cccnc3)c(=O)[nH]c2=O)cc1OC was read as IMPase cell inh 6, HPGD block -7%, 15-hLO-2 inh 0%[2.29 µM], PNC assembly inh 2, IMPase Li cell 15%[38.3 µM] and 12-hLO inh -6%.
`O=c1c2ccccc2nc(CNCC2CCCO2)n1-c1ccc(F)cc1` (stereo unspecified) gave IMPase Li cell 4%.
Screening C1CNC2NCCNC2N1 (stereo unspecified) returned IMPase cell inh -4, HPGD block -6%, 15-hLO-2 inh -5%, PNC assembly inh -100*, IMPase Li cell -4%[38.3 µM] and 12-hLO inh -2%.
`CCCN1CC[C@@H]2c3cc(O)ccc3CC[C@H]21` gave IMPase cell inh 7, 15-hLO-2 inh 2% and 12-hLO inh -2%.
c1ccc2c(CCNC3=NCCC3)c[nH]c2c1 was read as IMPase cell inh 8, HPGD block -10%, 15-hLO-2 inh 2%, PNC assembly inh -83*, IMPase Li cell -3%[38.3 µM] and 12-hLO inh 1%.
O=C1/C(=C\c2cc3c(cc2Cl)OCO3)N2CCC1CC2 was read as HPGD block 28µM*, PNC assembly inh 20, IMPase Li cell -8% and 12-hLO inh 15%.
Screening CCC(=Nc1ccc(OC)cc1OC)c1c(O)n(C2CCCCC2)c(=O)[nH]c1=O returned IMPase cell inh 13, HPGD block 28µM*, 15-hLO-2 inh -12%, PNC assembly inh 29, IMPase Li cell 14%[38.3 µM] and 12-hLO inh -29%.
`Cc1cccc(N2C(=O)NC(=O)/C(=C\c3cccn3-c3ccc(Cl)cc3)C2=O)c1` gave IMPase cell inh 9, HPGD block inconclusive, 15-hLO-2 inh -27%, PNC assembly inh 82, IMPase Li cell 18%[38.3 µM] and 12-hLO inh -3%.
`COc1ccccc1CCNC1CCC(C(C)(C)C)CC1` (stereo unspecified) gave IMPase cell inh 7, 15-hLO-2 inh 92%, PNC assembly inh -112* and 12-hLO inh inconclusive.
`Nc1ccc(Cl)cc1C(=O)c1ccccc1Cl` gave HPGD block -9%, PNC assembly inh inconclusive, IMPase Li cell -4% and 12-hLO inh -3%.
O=c1[nH]c(=O)n(-c2ccc(Cl)cc2)c(O)c1C=Nc1ccc(S(=O)(=O)Nc2nccs2)cc1 was read as HPGD block 22µM*, PNC assembly inh inconclusive, IMPase Li cell -4% and 12-hLO inh 0%.
Screening Cc1ccc(OCC(=O)N2CCN(Cc3ccc(F)cc3)CC2)cc1 returned IMPase cell inh 14.
For CCC#N the results were HPGD block -17%, 15-hLO-2 inh 1%, IMPase Li cell -3% and 12-hLO inh 0%.
For CN1CCC[C@@H]1c1cccnc1.O=C(O)c1ccccc1O.O=C([OH2+])c1ccccc1O.O=C([OH2+])c1ccccc1O.O=C([OH2+])c1ccccc1O.[Cu] the results were HPGD block inconclusive, 15-hLO-2 inh inconclusive, IMPase Li cell -18% and 12-hLO inh inconclusive.
`N=C(N)SCc1ccc(Cl)c2ccccc12` (tested in a mixture with another compound) gave HPGD block 4.5µM*!, 15-hLO-2 inh 7%[11.4 µM], IMPase Li cell -3% and 12-hLO inh -1%[11.4 µM].
CC(C)Br was read as HPGD block -3%, 15-hLO-2 inh -2%, IMPase Li cell 9% and 12-hLO inh -3%.
ClCCCCl was read as HPGD block -5%, 15-hLO-2 inh -3%, IMPase Li cell 7% and 12-hLO inh -2%.
`COc1cc(=O)[nH]c(SCc2c(F)c(F)c(F)c(F)c2F)n1` gave IMPase cell inh -6, HPGD block 16µM*, 15-hLO-2 inh -3%, PNC assembly inh 49, IMPase Li cell 20%[38.3 µM] and 12-hLO inh -5%.
CC1CC2OC2/C=C\C=C/C(=O)Cc2c(Cl)c(O)cc(O)c2C(=O)O1 (stereo unspecified) was read as HPGD block 18µM*, 15-hLO-2 inh -9%[0.0915 µM], IMPase Li cell 23% and 12-hLO inh -4%[0.00818 µM].
For Clc1ccccc1CNC1CN2CCC1CC2 (stereo unspecified) the results were HPGD block -8%, PNC assembly inh inconclusive, IMPase Li cell -3% and 12-hLO inh 8%.
`C[C@H](CC(C#N)(c1ccccc1)c1ccccc1)N1CCCCC1` gave HPGD block -2%, 15-hLO-2 inh 4%[11.4 µM], IMPase Li cell 21% and 12-hLO inh 1%[11.4 µM].
For Cc1ccc(C)c(OCC(=O)N2CCCN(C)CC2)c1 the results were IMPase cell inh 4, HPGD block -1%, PNC assembly inh -112*, IMPase Li cell 1% and 12-hLO inh 2%.
`CCc1cc(=O)[nH]c(SCCCF)n1` gave IMPase Li cell -3%.
